Compound activity from PubChem BioAssay.
Rows were chosen to be rich in hits. Some 1.2% of all compounds tested hit in one or more screens of this group.
mIDH1 inhibitor: blocks human mutant IDH1 R132H enzyme; O75874; IDH1-R132H enzyme, NADPH consumption, diaphorase/resazurin fluorescence; Potency, µM (titrated, usually from 76.6 µM), without a hit: at the top dose activity change, negative = inhibition, actives largely listed as inhibitors; 390,000 tested, 0.093% active; AID 602179; also: nearly all actives have a fitted effect of over 65% in size
Target sequence (O75874 whole entry R132H, stated change not applied): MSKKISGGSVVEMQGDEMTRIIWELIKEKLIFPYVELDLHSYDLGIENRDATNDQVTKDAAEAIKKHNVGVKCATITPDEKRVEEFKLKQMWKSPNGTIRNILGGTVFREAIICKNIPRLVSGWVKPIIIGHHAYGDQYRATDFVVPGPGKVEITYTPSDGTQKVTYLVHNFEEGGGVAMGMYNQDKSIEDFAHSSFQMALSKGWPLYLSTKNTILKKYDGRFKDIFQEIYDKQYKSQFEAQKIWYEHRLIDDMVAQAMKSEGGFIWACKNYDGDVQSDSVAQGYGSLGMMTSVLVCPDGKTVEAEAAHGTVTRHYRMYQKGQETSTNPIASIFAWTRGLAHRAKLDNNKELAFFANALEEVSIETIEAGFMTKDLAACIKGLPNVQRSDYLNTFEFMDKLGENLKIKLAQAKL
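IDH1-R132H (0.5 ug/mL) preincubated 30 min with compound, then NADPH (0.016 mM) and alpha-KG (2 mM) added; 80 min at RT, pH 7.5. Remaining NADPH coupled via diaphorase/resazurin to fluorescence (540/590 nm); concentration-response curves normalized to no-enzyme control.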
GLS inhibitor: inhibitors of human glutaminase (GLS); AID 624170; Potency, µM (series often up to 45.5 µM), for inactives: at the highest dose activity change, negative = inhibition, usual class: inhibitors; O94925; GLS enzymatic activity, qHTS titration; 410,000 tested, 0.21% active
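Assay buffer: 45 mM KH2PO4 pH 8.2, 0.02% Tween-20. hKGA acts on L-glutamine (1 mM solution added); product glutamate is reported by an oxidase/peroxidase Amplex Red coupling, with fluorescence taken at baseline and 30 min.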
rTrxR1 inhibitor: blocks rat thioredoxin reductase 1. 390,000 tested, 1% active. O89049. AID 588453. Potency, µM (top dose mostly 114 µM), inactives show top-dose activity change, negative = inhibition, most hits filed as inhibitors. recombinant rTrxR1, NADPH fluorescence consumption, selenite substrate; also: nearly all actives have a fitted effect of over 65% in size
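Rat TrxR1 (90 nM in the dispensed reagent) was pre-reduced with 400 uM NADPH for 5 min at room temperature, then incubated with compound for 15 min. After 400 uM selenite was added, NADPH fluorescence (Ex 340/Em 450 nm) was followed for 8 min.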
TrxR1 substrate: substrates of rat thioredoxin reductase 1; O89049; AID 588456; 390,000 tested, 0.01% active; purified TrxR1 substrate turnover, NADPH consumption readout; Potency, µM (doses to about 114 µM), for the others: top-dose activity change, negative = substrate turnover; also: nearly all actives have a fitted effect of over 50% in size
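Rat TrxR1, dispensed at 90 nM, was prereduced with 400 uM NADPH (final) for 5 min at ~22 deg C, then incubated with compound 15 min before 400 uM selenite. A first-read NADPH fluorescence drop versus no-compound background flagged substrates.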
* hit, by the source's call; i = inactive; u = inconclusive; x = no result given; ! = not confirmed by another sample; [ ] = remark or other dose. Calls follow the shape of the dose curve; as a rule, active = well fitted curve in the direction sought with a large enough effect; inconclusive = small, poorly fitted or top-dose-only effect, or another doubt; inactive = no such curve, though single readings can be large; an effect the other way counts as inactive or inconclusive. % is scaled to controls: 0 for no effect and ±100 for the full control effect; potency is read from the fitted curve at half-maximal effect.

SMILES | mIDH1 inhibitor | GLS inhibitor | rTrxR1 inhibitor | TrxR1 substrate
COc1ccc(-c2cn(CCO)nc2-c2ccc(OC)cc2)cc1 | 0% | u | -21%[11.4 µM] | -15%[11.4 µM]
CCOC(=O)Nc1ccc(NCc2ccc(F)cc2)nc1N | 15% | 2% | 11µM* | 28%[57.1 µM]
Cc1cc(/C=C2/C(=O)NC(=O)N(Cc3ccco3)C2=O)c(C)n1-c1ccccc1 | 4% | 3% | -43% | -21%[57.1 µM]
COc1ccc(CC(=O)N2CCN(C)CC2)cc1 | -4% | 0% | -2% | 4%
CCC1(C)CC(C(N)=S)CCO1 (centres undefined) | 3% | u | -11%[57.1 µM] | -22%[57.1 µM]
O=C(Nc1ccccc1)c1cc([N+](=O)[O-])ccc1N1CCNCC1 | 5% | -6% | u | -6%
COc1ccc(C=C2C(=O)NC(=S)NC2=O)cc1OC | -4% | u | 7.1µM* | -4%
CCCCNc1ccc(C(=O)OCCN(CC)CC)cc1 | x | 30% | x | x
COc1c(C)cc(Br)cc1C(=O)Nc1ccc(-c2nc3ncccc3o2)cc1 | 7% | -2% | i | 448%
CCN(CC)c1ccc(/C=C2/C(=O)NC(=O)N(Cc3ccco3)C2=O)cc1 | -2% | 15% | 35µM* | -7%
COc1ccc(S(=O)(=O)N(C)C[C@H]2OCCCC[C@@H](C)Oc3ccc(N(C)C)cc3C(=O)N([C@H](C)CO)C[C@@H]2C)cc1 | 2% | 33% | x | x
O=[N+]([O-])c1ccccc1CCl | 17% | 6% | 45µM* | 9%
Cc1cc(C)cc(OCCOc2cccc(C=C3C(=O)NC(=O)NC3=O)c2)c1 | -1% | 15% | 11µM* | 1%
COc1ccc(CN2CCNCC2)cc1 | -2% | 0% | 35µM* | -1%
COc1ccc(CN2C(=O)NC(=O)/C(=C/c3ccc([N+](=O)[O-])s3)C2=O)cc1 | -4% | -22% | 40µM* | -5%
On1ccccc1=S | 15% | 50% | u | -6%
Cc1nn(Cc2ccccc2)c(C)c1C=C1C(=O)NC(=O)NC1=O | -3% | -1% | 35µM* | -12%
CC[C@H](C)/C=C(C)/C=C/C1=CC2=C(Cl)C(=O)[C@](C)(OC(C)=O)C(=O)C2=CO1 | 26% | 5% | 50µM* | -2%
C[N+](C)(C)CC1CCCc2ccccc2C1=O (centres undefined) | 4% | -2% | 71µM* | -3%
OC[C@@H](O)[C@H]1O[C@@H]2OC(C(Cl)(Cl)Cl)O[C@H]2[C@H]1O (some centres undefined) | x | 6% | x | x
NC(N)=Nc1ccc2[nH]c3c(c2c1)C[C@@]1(O)[C@H]2Cc4ccc(O)c5c4[C@@]1(CCN2CC1CC1)[C@H]3O5 | -9% | 46% | 27µM* | 20%[57.1 µM]
Cc1ccc(/C=C2\C(=O)NC(=S)N(c3ccc(F)cc3)C2=O)o1 | -6% | u | u | 1%
O=C(c1ccc(CS(=O)(=O)c2ccccc2)o1)N1CCC2(CC1)OCCO2 | 1% | -5% | 28µM* | 4%[57.1 µM]
O=S(=O)(O)C(F)(F)C(F)(F)C(F)(F)C(F)(F)C(F)(F)C(F)(F)C(F)(F)C(F)(F)F | x | -2%[99.4 µM] | x | x
CCOC(=O)c1c(-n2c(C)cc(/C=C3/C(=O)NC(=O)N(CC)C3=O)c2C)sc2c1CCCC2 | u | 0% | -9%[57.1 µM] | -11%
SMILES | mIDH1 inhibitor | GLS inhibitor | rTrxR1 inhibitor | TrxR1 substrate
N#CC(C#N)=Cc1ccc(N2CCOCC2)cc1 | -5% | 3% | 71µM* | -9%
C[N+]1(CCF)[C@@H]2CC[C@@H]1CC(OC(=O)C(O)(c1ccccc1)c1ccccc1)C2 (some centres undefined) | x | 13% | x | x
Cc1ccc(C(=O)c2cn(CC(=O)Nc3ccc(C(C)C)cc3)c3nc(C)ccc3c2=O)cc1 | 2% | 0% | 31% | 2%
O=C(O)c1cc[c]([Hg][Cl])cc1 | 7% | u | 0.35µM* | 12%[57.1 µM]
Brc1c(Br)c(Br)c2n[nH]nc2c1Br | x | x | 15%[57.1 µM] | 14%[57.1 µM]
C[C@@H]1[C@H](O)[C@@H](C)C=CC=CCCC=CC=CC=CC=C[C@H](O[C@H]2O[C@@H](C)[C@H](O)[C@@H](N)[C@@H]2O)CC2O[C@](O)(C[C@@H](O)[C@H](O)CC[C@@H](O)C[C@@H](O)C[C@@H](O)CC(=O)O[C@H]1C)C[C@H](O)[C@H]2C(=O)O | x | 46% | x | x
Cc1ccc2c(c1)cc(C(=O)Nc1ccccc1C)n2C | x | -12% | 25% | 30%
CNC(C)Cc1ccc2c(c1)OCO2 (centres undefined) | x | -3%[99.4 µM] | x | x
Cc1nn(Cc2ccccc2)c(C)c1C(=O)NCc1ccccc1 | -3% | -3% | 27%[57.1 µM] | -4%[57.1 µM]
O=C1NC(=O)N(c2ccccc2)C(=O)/C1=C/c1ccc(Sc2ccccc2)o1 | -8% | 17% | 14µM* | -4%
S=C(S)N1CCCC1 | -7% | 2% | 0%[57.1 µM] | 3%[57.1 µM]
O=[N+]([O-])c1ccc2nc(N3CCNCC3)ccc2c1 | -8% | -8% | 79µM*! | 5%[57.1 µM]
O=[N+]([O-])/C=C/c1c(Cl)cccc1Cl | 2% | 7.9µM* | u | 3%[11.4 µM]
O=C1NC(=S)NC(=O)C1C/C=C/c1ccccc1 | 0% | u | 50µM* | -6%
Cc1cc(/C=C/c2ccnc3ccccc23)ccc1N(CCCl)CCCl | x | x | -33% | 1%
COc1ccc(/C=C/C=C2C(=O)NC(=S)NC2=O)cc1 | u | 2% | 7.1µM* | -6%
CC(=O)Nc1ccc(C(=O)OCC(=O)Nc2ccc(Cl)cc2C(=O)c2ccccc2)cc1 | u | 10% | 2% | -6%
COc1cc(C=C2C(=O)NC(=O)NC2=O)ccc1OCc1ccc([N+](=O)[O-])cc1 | 10% | u | u | 4%[57.1 µM]
CCN(CC)c1ccc(/C=C2\C(=O)NC(=O)N(CC3CCCO3)C2=O)cc1 (centres undefined) | -3% | 20% | u | -5%
O=C(O)c1ccccc1O | 3% | 3% | 26% | 51%
CCOc1cc(C=C2C(=O)NC(=S)NC2=O)ccc1O | -7% | 3% | -78%[57.1 µM] | -1%[2.29 µM]
COc1ccc(CC2NCC(O)C2OC(C)=O)cc1 (centres undefined) | 8% | 1% | 25µM* | 10%[57.1 µM]
O=C1NC(=O)C(=Cc2ccc(N3CCN(C(=O)c4ccccc4)CC3)c([N+](=O)[O-])c2)C(=O)N1 | 3% | 0% | 10µM* | -9%
COc1cc(/C=C(/C)[N+](=O)[O-])ccc1OCc1ccccc1Cl | 46µM* | -15% | u | -1%
O=C(O)c1cccc2c1NC(C(=O)O)C1CC(Sc3ccccc3[N+](=O)[O-])C(Cl)C21 (centres undefined) | -11% | 7.1µM* | u | -5%
O=c1[nH]c(=S)[nH]c(O)c1/C=C1/C=c2ccccc2=N1 | -6% | 1% | 20µM* | -3%
C[C@H]1[C@@H]2Cc3ccc(O)cc3[C@]1(C)CCN2CCc1ccccc1 | x | 54%[99.4 µM] | x | x
CCN1/C(=C\C=C\C2=[N+](CC)c3ccccc3C2(C)C)C(C)(C)c2ccccc21 | 35µM* | u | -1% | 5%
COc1ccccc1N1C(=O)NC(=O)/C(=C/c2ccc([N+](=O)[O-])s2)C1=O | 6% | -4% | u | -9%
